Laboratory results from the supplement of paper PMC11001985.
Values without a mark were called inactive.

Compound: C#CCNC(=O)CCSSCCC(=O)NCCc1ccc(C=O)c(C=O)c1
Experiment: lysine labeling ratio R10:1 (500 µM / 50 µM probe), SILAC-ABPP in living cells; higher = lower intrinsic lysine reactivity toward the probe, active = 2 or less
Settings: HeLa; probe concentrations 500 vs 50 µM
Procedure, shortened: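 SILAC light and heavy living HeLa cells in PBS at room temperature were labelled with 50 µM or 500 µM of an alkyne-tagged, disulfide-linked lysine probe, with forward and reverse label swaps. Mixed lysates were clicked to biotin-azide, trypsin-digested, captured on neutravidin, DTT-released, alkylated and analysed by LC-MS/MS on a TIMS-TOF Pro. R is the filtered median high-probe/low-probe MS1 peptide ratio per lysine, then the median across forward and reverse replicates. Ratios are capped at 20.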

Sequence of UniProt P11142 (P11142 whole entry, looked up): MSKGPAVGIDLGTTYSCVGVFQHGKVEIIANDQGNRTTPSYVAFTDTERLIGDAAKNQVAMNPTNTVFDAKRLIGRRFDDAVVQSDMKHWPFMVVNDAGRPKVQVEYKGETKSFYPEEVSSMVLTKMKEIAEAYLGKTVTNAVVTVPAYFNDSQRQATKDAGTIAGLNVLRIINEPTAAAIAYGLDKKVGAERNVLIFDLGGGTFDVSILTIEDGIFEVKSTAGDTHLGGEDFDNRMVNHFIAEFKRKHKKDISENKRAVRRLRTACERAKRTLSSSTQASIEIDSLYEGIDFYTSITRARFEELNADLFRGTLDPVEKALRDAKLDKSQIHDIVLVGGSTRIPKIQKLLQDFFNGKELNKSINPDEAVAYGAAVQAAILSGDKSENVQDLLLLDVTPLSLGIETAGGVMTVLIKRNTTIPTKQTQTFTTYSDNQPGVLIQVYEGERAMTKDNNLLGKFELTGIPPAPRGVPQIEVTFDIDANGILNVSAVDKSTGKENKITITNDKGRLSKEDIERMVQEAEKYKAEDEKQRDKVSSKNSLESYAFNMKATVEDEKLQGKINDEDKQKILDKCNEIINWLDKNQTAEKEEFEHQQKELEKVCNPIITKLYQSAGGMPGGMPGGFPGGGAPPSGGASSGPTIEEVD
Sequence of UniProt P11021 (P11021 whole entry): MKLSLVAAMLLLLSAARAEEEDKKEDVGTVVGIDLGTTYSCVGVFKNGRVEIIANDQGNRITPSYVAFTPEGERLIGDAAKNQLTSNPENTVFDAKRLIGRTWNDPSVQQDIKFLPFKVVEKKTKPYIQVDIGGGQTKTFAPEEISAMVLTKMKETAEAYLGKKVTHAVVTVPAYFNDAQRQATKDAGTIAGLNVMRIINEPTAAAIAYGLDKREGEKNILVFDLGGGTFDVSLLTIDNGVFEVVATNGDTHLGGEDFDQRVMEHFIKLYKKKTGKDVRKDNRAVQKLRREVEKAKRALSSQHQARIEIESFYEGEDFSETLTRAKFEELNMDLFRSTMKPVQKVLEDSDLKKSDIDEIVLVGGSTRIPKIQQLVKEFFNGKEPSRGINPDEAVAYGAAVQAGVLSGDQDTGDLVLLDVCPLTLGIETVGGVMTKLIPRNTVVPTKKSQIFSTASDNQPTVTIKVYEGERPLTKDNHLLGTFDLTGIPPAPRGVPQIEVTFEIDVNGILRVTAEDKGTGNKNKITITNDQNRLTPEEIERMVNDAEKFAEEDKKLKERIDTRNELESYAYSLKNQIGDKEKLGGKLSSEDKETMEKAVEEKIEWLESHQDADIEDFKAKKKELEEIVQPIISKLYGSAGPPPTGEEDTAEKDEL
Sequence of UniProt P04920 (P04920 whole entry): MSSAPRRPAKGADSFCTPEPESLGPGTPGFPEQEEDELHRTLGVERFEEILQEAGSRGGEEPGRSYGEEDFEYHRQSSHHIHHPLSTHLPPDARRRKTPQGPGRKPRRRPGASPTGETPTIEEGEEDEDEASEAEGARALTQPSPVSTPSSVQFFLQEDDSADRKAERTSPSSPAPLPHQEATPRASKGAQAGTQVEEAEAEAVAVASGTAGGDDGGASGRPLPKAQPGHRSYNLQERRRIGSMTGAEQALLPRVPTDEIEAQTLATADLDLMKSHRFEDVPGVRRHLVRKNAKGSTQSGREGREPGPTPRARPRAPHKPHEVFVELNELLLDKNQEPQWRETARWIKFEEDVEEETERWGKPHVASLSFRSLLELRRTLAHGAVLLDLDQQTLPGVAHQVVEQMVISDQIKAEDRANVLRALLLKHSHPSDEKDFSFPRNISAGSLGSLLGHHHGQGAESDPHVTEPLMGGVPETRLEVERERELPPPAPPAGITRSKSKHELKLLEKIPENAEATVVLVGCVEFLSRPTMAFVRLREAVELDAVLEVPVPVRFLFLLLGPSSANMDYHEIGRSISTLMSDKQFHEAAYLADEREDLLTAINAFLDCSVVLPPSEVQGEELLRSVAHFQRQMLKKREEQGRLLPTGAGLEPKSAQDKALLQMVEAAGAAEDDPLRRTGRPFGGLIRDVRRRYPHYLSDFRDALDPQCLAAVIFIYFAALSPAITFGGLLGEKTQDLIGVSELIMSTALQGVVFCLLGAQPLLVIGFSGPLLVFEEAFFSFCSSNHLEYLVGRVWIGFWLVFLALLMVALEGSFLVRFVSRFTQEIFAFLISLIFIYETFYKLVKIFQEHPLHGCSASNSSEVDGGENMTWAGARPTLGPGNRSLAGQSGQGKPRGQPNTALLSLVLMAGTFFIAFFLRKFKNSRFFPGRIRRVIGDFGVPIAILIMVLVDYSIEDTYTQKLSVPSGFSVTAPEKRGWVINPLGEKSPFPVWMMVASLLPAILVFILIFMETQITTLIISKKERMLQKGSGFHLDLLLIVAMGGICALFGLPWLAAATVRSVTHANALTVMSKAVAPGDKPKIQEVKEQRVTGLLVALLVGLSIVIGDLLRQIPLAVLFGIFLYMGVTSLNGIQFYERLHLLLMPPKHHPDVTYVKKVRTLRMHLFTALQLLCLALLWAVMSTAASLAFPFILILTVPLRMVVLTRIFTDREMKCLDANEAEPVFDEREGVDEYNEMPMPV
Sequence of UniProt P32004 (P32004 whole entry): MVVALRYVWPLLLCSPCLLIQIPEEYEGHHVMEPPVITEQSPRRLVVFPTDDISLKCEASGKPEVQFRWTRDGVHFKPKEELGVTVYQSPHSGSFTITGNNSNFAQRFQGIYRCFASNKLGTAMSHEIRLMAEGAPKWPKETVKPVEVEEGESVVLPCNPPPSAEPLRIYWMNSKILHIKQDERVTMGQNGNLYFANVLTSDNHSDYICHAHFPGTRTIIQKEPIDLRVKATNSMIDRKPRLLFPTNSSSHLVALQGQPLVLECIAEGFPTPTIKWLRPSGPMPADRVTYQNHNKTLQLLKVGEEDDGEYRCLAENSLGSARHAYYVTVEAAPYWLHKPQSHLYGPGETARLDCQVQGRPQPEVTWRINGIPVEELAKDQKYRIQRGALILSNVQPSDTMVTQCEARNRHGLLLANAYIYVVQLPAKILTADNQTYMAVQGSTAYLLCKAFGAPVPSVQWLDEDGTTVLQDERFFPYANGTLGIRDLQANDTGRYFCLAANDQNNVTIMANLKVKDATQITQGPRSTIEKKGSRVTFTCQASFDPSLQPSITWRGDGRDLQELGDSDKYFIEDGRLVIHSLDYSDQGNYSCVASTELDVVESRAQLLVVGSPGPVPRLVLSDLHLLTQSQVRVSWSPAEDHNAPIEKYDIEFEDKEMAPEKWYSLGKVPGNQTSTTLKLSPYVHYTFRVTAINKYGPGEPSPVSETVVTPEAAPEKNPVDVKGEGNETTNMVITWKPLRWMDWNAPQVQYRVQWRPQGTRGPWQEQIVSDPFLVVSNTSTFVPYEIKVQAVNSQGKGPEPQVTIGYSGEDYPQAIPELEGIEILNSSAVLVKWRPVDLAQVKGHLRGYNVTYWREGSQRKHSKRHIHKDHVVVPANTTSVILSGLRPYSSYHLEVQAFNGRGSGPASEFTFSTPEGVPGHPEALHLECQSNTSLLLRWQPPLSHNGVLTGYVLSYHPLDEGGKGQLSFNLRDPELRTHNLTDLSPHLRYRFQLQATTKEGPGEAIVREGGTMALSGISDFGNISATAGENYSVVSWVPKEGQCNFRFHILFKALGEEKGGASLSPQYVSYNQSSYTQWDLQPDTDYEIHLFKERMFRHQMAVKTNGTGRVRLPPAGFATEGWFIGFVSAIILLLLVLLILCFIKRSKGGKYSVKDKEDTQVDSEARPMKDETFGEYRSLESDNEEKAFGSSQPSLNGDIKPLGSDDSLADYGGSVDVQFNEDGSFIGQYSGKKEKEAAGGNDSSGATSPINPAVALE
Sequence of UniProt P14625 (P14625 whole entry): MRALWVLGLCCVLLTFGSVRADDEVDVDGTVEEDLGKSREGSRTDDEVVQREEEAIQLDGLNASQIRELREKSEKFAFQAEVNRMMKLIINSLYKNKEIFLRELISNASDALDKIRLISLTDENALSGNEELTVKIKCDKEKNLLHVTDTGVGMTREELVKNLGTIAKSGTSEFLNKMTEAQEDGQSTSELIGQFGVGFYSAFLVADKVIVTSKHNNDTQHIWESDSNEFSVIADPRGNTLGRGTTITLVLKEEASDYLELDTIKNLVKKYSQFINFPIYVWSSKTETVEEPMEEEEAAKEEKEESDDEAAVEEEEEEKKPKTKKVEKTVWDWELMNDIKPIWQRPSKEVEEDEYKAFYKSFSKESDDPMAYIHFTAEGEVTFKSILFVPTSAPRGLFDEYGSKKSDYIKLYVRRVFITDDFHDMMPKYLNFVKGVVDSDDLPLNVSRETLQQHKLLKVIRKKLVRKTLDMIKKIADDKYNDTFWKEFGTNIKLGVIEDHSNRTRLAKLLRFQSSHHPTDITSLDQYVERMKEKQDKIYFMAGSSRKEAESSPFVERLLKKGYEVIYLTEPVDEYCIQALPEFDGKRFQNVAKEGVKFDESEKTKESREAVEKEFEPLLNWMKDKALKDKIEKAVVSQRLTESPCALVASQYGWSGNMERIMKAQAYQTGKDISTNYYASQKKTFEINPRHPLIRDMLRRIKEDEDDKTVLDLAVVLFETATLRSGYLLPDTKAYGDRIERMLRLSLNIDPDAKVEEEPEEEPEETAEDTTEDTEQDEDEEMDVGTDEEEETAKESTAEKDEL
Sequence of UniProt Q04837 (Q04837 whole entry): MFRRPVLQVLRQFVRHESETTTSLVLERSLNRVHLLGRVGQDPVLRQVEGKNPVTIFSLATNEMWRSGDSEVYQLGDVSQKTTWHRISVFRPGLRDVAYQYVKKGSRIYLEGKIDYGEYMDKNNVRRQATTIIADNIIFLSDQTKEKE
Sequence of UniProt P51665 (P51665 whole entry): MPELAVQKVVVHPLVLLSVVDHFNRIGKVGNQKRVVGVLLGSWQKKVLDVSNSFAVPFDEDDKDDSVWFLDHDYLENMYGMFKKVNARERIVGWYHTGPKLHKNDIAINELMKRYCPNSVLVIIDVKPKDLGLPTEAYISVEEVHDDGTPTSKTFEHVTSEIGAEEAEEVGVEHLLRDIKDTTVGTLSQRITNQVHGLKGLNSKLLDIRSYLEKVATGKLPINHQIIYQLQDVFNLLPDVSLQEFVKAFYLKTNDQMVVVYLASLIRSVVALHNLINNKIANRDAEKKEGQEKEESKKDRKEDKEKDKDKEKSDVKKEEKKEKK

Target | lysine labeling ratio R10:1
NUCB1 (lysine site: K302) (UniProt Q02818) | 2.22
ATAD3B (lysine site: K117) (UniProt Q5T9A4) | 1.26 (active)
EEF2 (lysine site: K498) (UniProt P13639) | 3.9
HSP90B1 (lysine site: K97) (UniProt P14625) | 5.42
CDH2 (lysine site: K189) (UniProt P19022) | 4.45
UniProt Q68BL7 (lysine site: K168) | 1.12 (active)
RPL5 (lysine site: K48) (UniProt P46777) | 1.91 (active)
SUB1 (lysine site: K53) (UniProt P53999) | 9.37
TLN1 (lysine site: K357) (UniProt Q9Y490) | 1.16 (active)
ITGA1 (lysine site: K81) (UniProt P56199) | 2.7
UniProt P05787 (lysine site: K325) | 12.1
HSPA8 (lysine site: K531) (UniProt P11142) | 3.46
HSPA8 (lysine site: K257) (UniProt P11142) | 3.1
ITGB1 (lysine site: K202) (UniProt P05556) | 4.2
HSPA5 (lysine site: K523) (UniProt P11021) | 3.39
RPS5 (lysine site: K63) (UniProt P46782) | 3.35
SLC4A2 (lysine site: K893) (UniProt P04920) | 3.14

Target | lysine labeling ratio R10:1
UniProt Q15149 (lysine site: K3849) | 8.61
ITGA6 (lysine site: K310) (UniProt P23229) | 1.72 (active)
MYH9 (lysine site: K860) (UniProt P35579) | 2.67
UniProt Q9NYQ6 (lysine site: K316) | 3.81
VIM (lysine site: K445) (UniProt P08670) | 10.9
UniProt P62851 (lysine site: K66) | 2.69
MCAM (lysine site: K286) (UniProt P43121) | 2.67
PSMD7 (lysine site: K180) (UniProt P51665) | 2.86
SYNE2 (lysine site: K1618) (UniProt Q8WXH0) | 1.41 (active)
SSBP1 (lysine site: K81) (UniProt Q04837) | 4.93
PTPRS (lysine site: K144) (UniProt Q13332) | 1.57 (active)
DSG2 (lysine site: K406) (UniProt Q14126) | 3.75
FLNB (lysine site: K2088) (UniProt O75369) | 2.27
L1CAM (lysine site: K531) (UniProt P32004) | 7.51
FGB (lysine site: K422) (UniProt P02675) | 2.18
NLRX1 (lysine site: K301) (UniProt Q86UT6) | 2.38
HSPA5 (lysine site: K185) (UniProt P11021) | 3.68
